# This is a sample that favours compounds with a hit; in the whole collection about 14% have one here.
# Shiga inhibitor: inhibitors of Shiga toxin in Vero cells | Vero cells, Shiga toxin protein synthesis inhibition reporter | inhibition, % at 38.7 µM | 290,000 tested, 9.2% active; in the data active = inhibition mostly above about 28%, no sharp cut-off; inactive = mostly below about 43%; note: 0% is about no effect
# Giardia FBPA inh: blocks Giardia fructose-bisphosphate aldolase activity | 290,000 tested, 0.71% active | purified Giardia FBPA | A8B2U2 | Potency, µM (doses to about 59.6 µM), inactives show at the top dose activity, negative = inhibition, most hits filed as inhibitors; note: potency is the fitted concentration of half-maximal effect; % is set by controls: 0 for no effect and ±100 for the full control effect; nearly all actives have a fitted effect of over 55% in size
# Target sequence (A8B2U2 whole entry, looked up): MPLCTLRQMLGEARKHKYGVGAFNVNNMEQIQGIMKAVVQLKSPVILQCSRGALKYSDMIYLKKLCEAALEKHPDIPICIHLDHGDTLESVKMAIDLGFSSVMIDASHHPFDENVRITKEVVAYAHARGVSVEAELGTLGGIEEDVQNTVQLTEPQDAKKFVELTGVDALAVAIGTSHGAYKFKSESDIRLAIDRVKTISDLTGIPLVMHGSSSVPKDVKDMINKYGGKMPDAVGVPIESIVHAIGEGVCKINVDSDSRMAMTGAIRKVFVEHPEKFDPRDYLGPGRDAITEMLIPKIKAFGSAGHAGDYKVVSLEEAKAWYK
#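 40 nM FBPA preincubated 10 min at RT with compound (up to 57.5 uM final), then substrate plus GAPDH/TPI/NAD/arsenate coupling and diaphorase/resazurin added. Fluorescence read after 20 min at RT, 525/598 nm.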
# CHX counter: counter-screen hit for Shiga toxin inhibitors, cycloheximide; max response, %; AID 2314; 300,000 tested, 12% active; cell reporter, cycloheximide protein synthesis inhibition counterscreen; in the data active = max response mostly above about 13%, no sharp cut-off; inactive = mostly below about 14%; note: read at 38.3 µM for the half of the compounds with a filed dose; 0% is about no effect
# NS1 inh: inhibitors of influenza NS1 protein function; Potency, µM (highest dose often 46.1 µM), for inactives: top-dose activity, positive = more growth; 270,000 tested, 0.4% active; calls by dose curve; note: potency is the fitted concentration of half-maximal effect; actives are rising curves; nearly all actives have a fitted effect of over 50% in size
#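 A cell-based growth assay was used: compounds that relieve NS1-induced slow growth of budding yeast raise OD600. Assay medium was yeast nitrogen base with ammonium sulphate and -URA supplement, pH 6.0, with 2% galactose.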
# LmPK inhibitor: LmPK (Leishmania mexicana) enzyme inhibition; Potency, µM (highest dose often 57.5 µM), for inactives: top-dose activity change, negative = inhibition, most hits filed as inhibitors; 290,000 tested, 0.37% active; purified LmPK, Kinase-Glo ATP luminescence, 1 h; note: potency is the fitted concentration of half-maximal effect; % is set by controls: 0 for no effect and ±100 for the full control effect
#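 Purified LmPK (0.1 nM) converted ADP (0.1 mM) to ATP with PEP (0.5 mM) in imidazole buffer pH 7.2 with KCl and MgCl2, 1 h at room temperature. ATP was read by Kinase-Glo luminescence; data normalized to uninhibited and no-enzyme controls.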
# Active calls of the source: *; ? = inconclusive; . = no result given; + = active, no number; ! = not confirmed by another sample; [ ] = another dose, or the depositor's remark. Unless noted, calls come from the whole dose curve; as a rule, active = well fitted curve in the direction sought with a large enough effect; inconclusive = small, poorly fitted or top-dose-only effect, or another doubt; inactive = no such curve, though single readings can be large; an effect the other way counts as inactive or inconclusive.
SMILES,Shiga inhibitor,Giardia FBPA inh,CHX counter,NS1 inh,LmPK inhibitor
CCOC(=O)N1CCN(C(=O)c2ccc3c(c2)NC(=O)/C(=C\c2cccc(C)c2)S3)CC1,10,9%,-2,4%,-6%
Cc1ccc2nc3c(c(Nc4cccc(O)c4)c2c1)CCC3,-12,-13%,2,-1%,4%
Cc1ccc(NC(=O)COC(=O)Cc2cccs2)c(Br)c1,29,10%,16,-5%,0%
Cc1ccccc1CC(=O)Nc1ccc(S(=O)(=O)N2CCN(C)CC2)cc1,-37,.,5,7%,-7%
CSc1ccccc1C(=O)Nc1cccc(C)c1,-4,-5%,11,-7%,-3%
COc1ccc(C2/C=C\CN(CC(C)C)C(Cc3ccccc3)C(=O)N2Cc2ccc(F)cc2)cc1 (stereo not drawn),126*,0%,99*,.,.
Cc1cccc(-n2c(C)cc(C=C3C(=O)c4ccccc4C3=O)c2C)c1,41,?,21*,4%,-7%
NC(=O)COc1ccc2cc(-c3ccccc3)c(=O)oc2c1,62*,-2%,32*,9%,4%
Cc1ccc2c(NC(=O)c3ccco3)cccc2n1,-5,3%,4,10%,-1%
CC(C)(Oc1ccc([C@@H]2CC2(Cl)Cl)cc1)C(=O)O,.,12%[21.7 µM],.,.,.
N#CC(=C1CCCC1)c1nc(-c2ccccc2)cs1,103*,.,54*,-6%,-11%
O=C(CCNS(=O)(=O)c1ccccc1)N1CCCCCC1,47,1%,32*,-20%,-5%
COc1ccc2[nH]c(-c3cccc(F)c3)cc(=O)c2c1,52*,-8%[89.2 µM],27*!,-10%,-1%
O=C(CSc1nnc(-c2ccc(F)cc2)o1)N1CCCC1,34,.,16*,3%,-10%
CCn1c(SCC(=O)c2cccs2)nnc1-c1ccco1,87*,-11%,39*,-48%,-3%
Cc1ccc(S(=O)(=O)Nc2ccc3c(c2)n(C)c(=O)n3C)cc1,4,-6%,-1,0%,5%
Cc1ccc(/C=C/c2nc3ccccc3s2)s1,29,-11%,24*,-4%,28µM*
C/C(=N\Nc1cccc2cccnc12)c1ccc(C)cc1,93*,-23%,31*,8%,-6%
COc1cccc(-c2nc(N3CCNCC3)c3ccccc3n2)c1,.,-6%,.,.,.
Cc1sc2ncnc(OCC(=O)Nc3ccc4c(c3)OCCO4)c2c1C,8,-3%,15,8%,0%
COc1ccnc(Oc2ccccc2)c1C#N,-16,6%,-1,-9%,-3%
O=C(NCCN1C(=O)S/C(=C\c2ccc(F)cc2)C1=O)c1cccc(S(=O)(=O)N2CCOCC2)c1,+,-12%,69*,13%,-2%
COc1ccc2occ(NC(C)=O)c2c1,-10,-4%,2,-13%,-7%
COC(=O)c1cc(NC(=S)N2CCN(C(=O)C3CCCO3)CC2)cc(C(=O)OC)c1 (stereo not drawn),33,-15%,-2,-1%,3%
O=C(O)c1cccc([N+](=O)[O-])c1C(=O)Nc1cccc2ccccc12,.,-23%,20*,3%,7%
SMILES,Shiga inhibitor,Giardia FBPA inh,CHX counter,NS1 inh,LmPK inhibitor
COC(=O)c1ccc(CN2C(=O)NC3(CCC(C)CC3)C2=O)cc1 (stereo not drawn),120*,3%,53*,.,4%
O=C(Nc1ccccc1C(=O)Nc1ccccc1)c1ccco1,30,9%,6,2%,1%
CCC(=O)Nc1ccc(NC(=S)NC(=O)c2cc3ccccc3o2)cc1,17,-4%,1,5%,-1%
N#Cc1nc(COc2ccccc2F)oc1N1CCCCCC1,28*,1%,24*,-15%,-4%
C#CCSc1nnc(-c2cccc3ccccc23)o1,.,.,.,-54%,.
O=C(NC1CCCCCC1)c1ccco1,10,.,12*,-7%,-15%
Cc1sc2nc(CSc3ccc([N+](=O)[O-])cc3)[nH]c(=O)c2c1C,16,-1%,-2,11%,6%
O=c1[nH]c2cc(Cl)c(O)cc2o1,10,-6%,-1,.,.
Cc1ccc(/C=c2/sc3n(c2=O)CCCN=3)o1,60*,?,35*,-12%,-28%
CC1(C)[C@@H]2CC[C@@]1(CS(=O)(=O)Nc1ccccc1)C(=O)C2,.,.,.,1%,.
COc1cccc(S(=O)(=O)NCc2ccc(C(=O)N3CCN(C)CC3)cc2)c1,-7,-17%,-1,7%,-3%
O=C(Oc1ccccc1)N1CCC2(CCCN(c3ccccn3)C2)CC1,.,4%,.,.,.
O=C(CCc1ccccc1)N/N=C/c1cccc(O)c1,6,1%,15*,-3%,0%
Cc1cc(Nc2ccccc2)nc2cc(O)ccc12,114*,-9%,37*,-13%,-2%
O=C(O)c1cc(N=Nc2ccc([N+](=O)[O-])cc2)ccc1O,.,.,.,-4%,.
Cc1cc(N2CCOCC2)ccc1/C=C1\SC(=O)N(C(C)C)C1=O,74,-4%,39*,5%,3%
